Inconclusive results are not listed. Activity calls are given as the source filed them. Unless noted, calls come from the whole dose curve; as a rule, active = well fitted curve in the direction sought with a large enough effect; inconclusive = small, poorly fitted or top-dose-only effect, or another doubt; inactive = no such curve, though single readings can be large; an effect the other way counts as inactive or inconclusive.

The target in experiment [1] is Lysosomal acid glucosylceramidase (Homo sapiens) (UniProt P04062). Kind of experiment: Glucocerebrosidase-p2 (AID 348; in the data active = potency below about 10 µM; note: potency is the fitted concentration of half-maximal effect). The conditions noted are these: purified GBA, blue fluorogenic substrate, 40 min. The procedure, abridged:
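Normal human glucocerebrosidase (0.2 nM) with blue fluorogenic substrate (80 uM final) in citrate/phosphate pH 5.9 with 10mM sodium taurocholate, 0.01% tween-20; 40 min RT, NaOH/glycine stop; fluorescence Ex 365/Em 440; AC50 from a titration from 0.6 nM upwards.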

Experiment [2] can be described thus: AP1 Signaling Pathway (AID 357; active = well fitted curve in either direction with a large enough effect, not every such curve was filed as active; note: % is set by controls: 0 for no effect and ±100 for the full control effect). The settings on record: ME-180 AP-1-bla reporter, EGF-induced, beta-lactamase ratio, 5 h; at 7.69 µM (top of the series) unless noted. The essentials:
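ME-180 cells with beta-lactamase reporter under AP-1 response element, stimulated with EC50 EGF; compounds tested in titration series, 5 h at 37 °C. CCF4 substrate added 2.5 h at room temperature; 460/530 nm emission ratio gave %activity and AC50.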

Experiment [3] has as its target Cytochrome P450 1A2 (Homo sapiens) (UniProt P05177). Kind of experiment: p450-cyp1a2 (AID 410; calls by dose curve; note: potency is the fitted concentration of half-maximal effect). The essentials:
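O-Demethylation of luciferin 6' methyl ether by human CYP1A2 is monitored as luciferase luminescence. Substrate sits at Km (100uM); enzyme is 20nM. Values are scaled to 57 uM furafylline as maximal inhibition.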

Experiment [4] in a line: NFAT Signaling Pathway (AID 444; active = well fitted curve in either direction with a large enough effect, not every such curve was filed as active;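 note: carbachol stimulus at about its EC50 of 1 µM final; % is set by controls: 0 for no effect and ±100 for the full control effect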). The conditions noted are these: Jurkat NFAT-bla M1, carbachol, beta-lactamase ratio, 5 h; at 7.69 µM (top of the series) unless noted. The procedure, abridged:
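Jurkat cells carrying an NFAT-driven β-lactamase reporter and co-transfected muscarinic M1 receptor were treated with compound plus carbachol (1 uM final, an EC50 level) for 5 h at 37 °C. CCF4 loading followed for 1 h at RT; 460/530 nm ratio gave %activity.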

A short description of experiment [5]: Stat Signaling Pathway (AID 446; active = well fitted curve in either direction with a large enough effect, not every such curve was filed as active;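 note: ME-180 cervical cancer cells given 40 pM IL-6 alongside compound; SIE-controlled beta-lactamase reporter measured as 460/530 nm FRET emission ratio; % is set by controls: 0 for no effect and ±100 for the full control effect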). The conditions noted are these: ME-180 (cervical carcinoma) SIE beta-lactamase reporter, IL-6 stimulated, 5 h; at 7.69 µM (top of the series) unless noted. The essentials:
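Normalization used AC90 stimulation (300 pM IL-6) and AC90 inhibition (125 nM pan-JAK inhibitor at 40 pM IL-6). The underlying signal is SIE-driven beta-lactamase in ME-180 cells after 5 h IL-6 exposure with compound.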

The target of experiment [6] is Glucocorticoid receptor (Homo sapiens) (UniProt P04150). Kind of experiment: GR-EFC Redistribution (AID 451; calls by dose curve; note: potency is the fitted concentration of half-maximal effect). The conditions noted are these: CHO-K1 GR-EFC translocation, beta-gal luminescence, 2 h. The essentials:
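CHO-K1 cells stably expressing nuclear-localized β-gal enzyme acceptor and GR fused C-terminally to the enzyme donor fragment; ligand-driven nuclear translocation restores β-gal by complementation. Compounds titrated up to 46 uM final, 2 h at 37 °C; luminescence read.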

The target in experiment [7] is Mitogen-activated protein kinase 10 (Mus musculus) (UniProt Q61831). Kind of experiment: JNK3 AlphaScreen Assay (AID 530; active = well fitted curve in either direction with a large enough effect, not every such curve was filed as active;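 note: kinase came from lysate of stimulated human HepG2 cells; signal reports phosphorylation of biotinylated GST-cJun 1-79 at Ser73 with 10 µM ATP; % is set by controls: 0 for no effect and ±100 for the full control effect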). The procedure, abridged: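 Phosphorylation of biotinylated GST-cJun(1-79) at Ser73 is measured by AlphaScreen proximity luminescence. Enzyme is JNK3 in HepG2 lysates activated with interleukin-1beta and tumor necrosis factor alpha; ATP is 10 uM final.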
For orientation: Alpha assays give light when donor and acceptor beads are brought close together.

A short description of experiment [8]: qHTS Assay for Lipid Storage Modulators (AID 1519; calls by dose curve). The settings on record: Drosophila S3 cells, BODIPY lipid droplet/cell ratio, laser cytometry, cells loaded with oleic acid; for activity change, negative = inhibition: at 57.5 µM (top of the series). The essentials:
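Cells seeded at 5,000 per well were treated with compounds over a concentration series and loaded with oleic acid (400 uM, as added). Lipid droplet fluorescence (488 nm excitation, 500-530 nm channel) was read by laser-scanning cytometry and normalized to 20 uM Triacsin C.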
(qHTS replaces the single test concentration by a dilution series.)

The target of experiment [9] is Dual specificity protein kinase CLK4 (Homo sapiens) (UniProt Q9HAZ1). In words: qHTS Assay for Inhibitors of CDC-like Kinase 4 (ADP-Glo Assay) (AID 1771). Note: nearly all actives have a fitted effect of over 70% in size. Note: potency is the fitted concentration of half-maximal effect. The essentials:
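Compounds are pin-transferred onto substrate mix (100 uM RS peptide, 1 uM ATP), then 25 nM Clk4 is added. After 1 hr at room temperature, ADP-Glo reagent runs 45 min, detection reagent 30 min, then luminescence is read.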

For experiment [10] the target is unchanged. In words: qHTS Assay for Inhibitors of CDC-like Kinase 4 (ADP-FP Assay) (AID 1795). Note: nearly all actives have a fitted effect of over 60% in size. Note: potency is the fitted concentration of half-maximal effect. The procedure, abridged:
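Recombinant human Clk4 (6.25 nM) phosphorylated RS repeat peptide (100 uM) with 1 uM ATP in Tris pH 7.5/MgCl2/EGTA/DTT/Triton buffer for one hour. ADP was quantified by Transcreener competitive fluorescence polarization against an ADP calibration curve.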

The target in experiment [11] is Ubiquitin carboxyl-terminal hydrolase 1 (Homo sapiens) (UniProt O94782). Kind of experiment: Inhibitors of USP1/UAF1: Pilot qHTS (AID 504865).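 Note: rhodamine fluorescence freed from ubiquitin-rhodamine substrate followed over time; top concentration of the series differs between compounds; % is set by controls: 0 for no effect and ±100 for the full control effect; nearly all actives have a fitted effect of over 35% in size.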 The procedure, abridged:
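USP1/UAF1 complex (1nM) preincubated with compound 15 min at room temperature, then Ub-Rho substrate (150nM final) added. Fluorescence read kinetically at 480/540 nm, 6 reads every 60 seconds. Buffer: 50mM HEPES pH 7.8, 0.5mM EDTA, 0.1 mg/ml BSA, 1mM TCEP, 0.01% Tween-20.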

Experiment [12] in a line: Primary qHTS for small molecule stabilizers of the endoplasmic reticulum resident proteome: Secreted ER Calcium Modulated Protein (SERCaMP) assay (AID 1508630). Note: % is set by controls: 0 for no effect and ±100 for the full control effect. The essentials:
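The SH-SY5Y reporter protocol was run at 3 concentrations up to 38.3 uM (primary) or 11 concentrations (follow-up): 16 h compound, 100 nM thapsigargin for 4 h, then extracellular luciferase luminescence.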

Experiment [13] concerns the target Glucocorticoid receptor (Homo sapiens) (UniProt P04150). In words: GR-GFP Redistribution (AID 450;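 active = compounds whose dose series gives a full or clear partial fitted curve of increased nuclear translocation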; note: potency is the fitted concentration of half-maximal effect). The settings on record: U2OS GR-GFP nuclear translocation, laser cytometry, 2 h.
For experiment [14], the target named is 3',5'-cyclic-AMP phosphodiesterase 4B (Homo sapiens) (UniProt Q07343). In words: qHTS Assay for Inhibitors of PDE-IV (AID 607; active = well fitted activation curve with a large enough effect in the main read-out, with a control signal flat, not every such curve was filed as active; note: % of control where 0% means no effect). The procedure, abridged:
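HEK293 ACTOne cells with CNG channel (1000/well), endogenous PDE4; membrane potential dye, compounds up to 22.9 uM final. Fluorescence Ex 535/Em 590; RO 20-1724 (100 uM final) as reference.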

The target in experiment [15] is Cytochrome P450 3A4 (Homo sapiens) (UniProt P08684). Kind of experiment: qHTS Assay for Activators of Cytochrome P450 3A4 (AID 885). Note: nearly all actives have a fitted effect of over 65% in size. The procedure, abridged:
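Human CYP3A4 dealkylates Luciferin-PPXE to luciferin, which luciferase detection converts to light. Substrate was at its KM (25uM), buffer 200mM KPO4, reaction 60 min at RT.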

Experiment [16] has the same target. Kind of experiment: qHTS Assay for Inhibitors and Substrates of Cytochrome P450 3A4 (AID 884). Note: nearly all actives have a fitted effect of over 50% in size. Note: potency is the fitted concentration of half-maximal effect. The essentials: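 Luminescent readout of luciferin produced by CYP3A4 (20 nM) dealkylation of Luciferin-PPXE, 25 uM (its KM). NADPH-driven reaction ran 60 min at RT after 10 min compound preincubation; data scaled to 57 uM ketoconazole as 100% inhibition.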
The target in experiment [17] is Cytochrome P450 2C19 (Homo sapiens) (UniProt P33261). In words: qHTS Assay for Inhibitors and Substrates of Cytochrome P450 2C19 (AID 899). Note: potency is the fitted concentration of half-maximal effect; nearly all actives have a fitted effect of over 60% in size. The essentials:
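NADPH-dependent conversion of Luciferin-H EGE (10uM, at KM) by 5nM enzyme in 50mM KPO4, 60 min at 37C following 10 min compound preincubation. Stopped with luciferin detection buffer; luminescence read after 20 min.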

Where [18] appears, read: measured here: cell count channel max response.
[19] abbreviates: measured here: lipid channel max response.

Ubiquitin carboxyl-terminal hydrolase 1 (Homo sapiens), sequence (O94782 whole entry, looked up): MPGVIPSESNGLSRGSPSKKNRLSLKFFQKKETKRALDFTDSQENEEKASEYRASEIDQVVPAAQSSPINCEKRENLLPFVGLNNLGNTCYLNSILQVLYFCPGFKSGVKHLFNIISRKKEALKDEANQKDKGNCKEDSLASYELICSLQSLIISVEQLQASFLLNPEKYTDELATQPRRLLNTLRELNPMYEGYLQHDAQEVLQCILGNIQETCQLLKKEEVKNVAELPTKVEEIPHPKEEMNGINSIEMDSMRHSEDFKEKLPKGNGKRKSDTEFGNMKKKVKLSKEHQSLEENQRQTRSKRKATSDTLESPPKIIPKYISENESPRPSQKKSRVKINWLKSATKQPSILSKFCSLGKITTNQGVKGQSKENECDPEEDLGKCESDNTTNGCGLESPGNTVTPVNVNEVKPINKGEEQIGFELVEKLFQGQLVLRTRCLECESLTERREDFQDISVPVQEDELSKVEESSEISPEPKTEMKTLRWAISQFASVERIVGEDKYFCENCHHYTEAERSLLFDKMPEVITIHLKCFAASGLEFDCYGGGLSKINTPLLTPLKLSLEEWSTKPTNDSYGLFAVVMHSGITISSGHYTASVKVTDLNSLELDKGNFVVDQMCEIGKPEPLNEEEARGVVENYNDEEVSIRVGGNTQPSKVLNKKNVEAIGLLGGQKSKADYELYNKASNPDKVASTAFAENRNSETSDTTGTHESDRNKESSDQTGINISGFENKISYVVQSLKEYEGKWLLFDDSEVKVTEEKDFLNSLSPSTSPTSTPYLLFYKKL
Glucocorticoid receptor (Homo sapiens), sequence (P04150 whole entry, looked up, the tested form may be a part): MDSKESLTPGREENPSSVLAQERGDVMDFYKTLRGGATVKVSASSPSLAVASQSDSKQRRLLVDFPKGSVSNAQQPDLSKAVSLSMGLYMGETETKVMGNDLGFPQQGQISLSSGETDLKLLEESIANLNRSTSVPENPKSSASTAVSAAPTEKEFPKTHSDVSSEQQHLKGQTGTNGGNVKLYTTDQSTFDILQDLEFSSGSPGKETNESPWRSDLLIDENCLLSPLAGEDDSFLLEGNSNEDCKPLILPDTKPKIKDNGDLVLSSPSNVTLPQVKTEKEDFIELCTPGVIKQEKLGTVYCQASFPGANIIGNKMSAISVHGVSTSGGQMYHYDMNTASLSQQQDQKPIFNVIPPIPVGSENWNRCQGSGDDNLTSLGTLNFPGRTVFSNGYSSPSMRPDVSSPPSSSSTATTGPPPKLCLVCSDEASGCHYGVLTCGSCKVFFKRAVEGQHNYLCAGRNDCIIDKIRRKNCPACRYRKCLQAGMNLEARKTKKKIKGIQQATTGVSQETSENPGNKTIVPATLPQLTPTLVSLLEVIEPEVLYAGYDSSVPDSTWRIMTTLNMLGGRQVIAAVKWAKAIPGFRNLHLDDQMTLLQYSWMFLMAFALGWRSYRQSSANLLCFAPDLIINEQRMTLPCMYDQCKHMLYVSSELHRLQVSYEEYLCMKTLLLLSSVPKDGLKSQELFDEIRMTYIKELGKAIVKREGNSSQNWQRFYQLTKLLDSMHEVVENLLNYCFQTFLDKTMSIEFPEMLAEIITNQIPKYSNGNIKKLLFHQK
Dual specificity protein kinase CLK4 (Homo sapiens), sequence (Q9HAZ1 whole entry, looked up): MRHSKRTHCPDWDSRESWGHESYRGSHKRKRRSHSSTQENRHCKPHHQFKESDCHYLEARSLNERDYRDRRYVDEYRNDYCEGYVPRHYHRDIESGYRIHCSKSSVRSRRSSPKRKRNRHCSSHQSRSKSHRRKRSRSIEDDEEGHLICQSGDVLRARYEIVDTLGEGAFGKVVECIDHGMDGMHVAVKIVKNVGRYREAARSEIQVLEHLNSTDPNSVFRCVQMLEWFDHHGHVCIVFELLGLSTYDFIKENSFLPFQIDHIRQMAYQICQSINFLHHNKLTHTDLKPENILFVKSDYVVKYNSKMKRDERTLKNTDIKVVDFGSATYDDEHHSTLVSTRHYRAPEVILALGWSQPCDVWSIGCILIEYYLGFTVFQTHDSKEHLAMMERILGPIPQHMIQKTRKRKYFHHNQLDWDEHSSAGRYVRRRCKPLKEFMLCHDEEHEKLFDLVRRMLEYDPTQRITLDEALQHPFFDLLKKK
Cytochrome P450 3A4 (Homo sapiens), sequence (P08684 whole entry, looked up): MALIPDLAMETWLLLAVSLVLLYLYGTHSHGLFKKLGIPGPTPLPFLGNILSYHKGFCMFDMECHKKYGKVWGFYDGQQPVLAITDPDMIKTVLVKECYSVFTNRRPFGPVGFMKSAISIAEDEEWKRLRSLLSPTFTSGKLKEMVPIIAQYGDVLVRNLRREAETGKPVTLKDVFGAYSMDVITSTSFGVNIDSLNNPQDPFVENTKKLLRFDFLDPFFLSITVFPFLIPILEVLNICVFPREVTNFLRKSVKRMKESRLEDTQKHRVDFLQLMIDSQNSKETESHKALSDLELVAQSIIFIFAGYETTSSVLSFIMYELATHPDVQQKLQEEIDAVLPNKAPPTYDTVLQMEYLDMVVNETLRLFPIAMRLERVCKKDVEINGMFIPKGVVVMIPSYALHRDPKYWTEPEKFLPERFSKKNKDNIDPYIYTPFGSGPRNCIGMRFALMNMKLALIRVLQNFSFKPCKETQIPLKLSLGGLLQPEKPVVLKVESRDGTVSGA
Lysosomal acid glucosylceramidase (Homo sapiens), sequence (P04062 whole entry, looked up): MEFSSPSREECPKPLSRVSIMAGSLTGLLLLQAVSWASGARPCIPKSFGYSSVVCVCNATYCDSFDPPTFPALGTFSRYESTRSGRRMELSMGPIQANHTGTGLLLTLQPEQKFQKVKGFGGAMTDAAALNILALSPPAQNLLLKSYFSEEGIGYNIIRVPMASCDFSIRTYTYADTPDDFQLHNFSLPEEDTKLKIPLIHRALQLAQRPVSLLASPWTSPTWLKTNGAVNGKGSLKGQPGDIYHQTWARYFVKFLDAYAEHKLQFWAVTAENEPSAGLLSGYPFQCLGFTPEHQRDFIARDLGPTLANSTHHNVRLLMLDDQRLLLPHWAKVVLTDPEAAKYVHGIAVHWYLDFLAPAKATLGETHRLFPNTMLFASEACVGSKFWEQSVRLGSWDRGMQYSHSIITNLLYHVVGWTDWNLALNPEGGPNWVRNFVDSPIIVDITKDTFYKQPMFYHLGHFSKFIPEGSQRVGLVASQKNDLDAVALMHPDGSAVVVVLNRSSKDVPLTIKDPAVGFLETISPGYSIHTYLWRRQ
Cytochrome P450 1A2 (Homo sapiens), sequence (P05177 whole entry, looked up): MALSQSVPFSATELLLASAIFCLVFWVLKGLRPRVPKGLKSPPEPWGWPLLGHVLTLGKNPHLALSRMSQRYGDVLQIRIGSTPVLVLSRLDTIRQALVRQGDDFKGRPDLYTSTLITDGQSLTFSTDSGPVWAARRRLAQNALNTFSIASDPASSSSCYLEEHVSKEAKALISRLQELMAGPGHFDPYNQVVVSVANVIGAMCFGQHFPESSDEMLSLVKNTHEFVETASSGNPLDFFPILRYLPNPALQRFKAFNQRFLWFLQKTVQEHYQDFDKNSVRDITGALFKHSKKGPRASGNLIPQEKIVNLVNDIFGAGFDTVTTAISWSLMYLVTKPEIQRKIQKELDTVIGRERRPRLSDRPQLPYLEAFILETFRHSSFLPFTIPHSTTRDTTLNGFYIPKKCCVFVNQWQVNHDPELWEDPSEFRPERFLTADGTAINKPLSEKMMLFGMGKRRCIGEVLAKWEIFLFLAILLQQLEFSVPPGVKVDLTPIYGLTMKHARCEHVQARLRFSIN
3',5'-cyclic-AMP phosphodiesterase 4B (Homo sapiens), sequence (Q07343 whole entry, looked up): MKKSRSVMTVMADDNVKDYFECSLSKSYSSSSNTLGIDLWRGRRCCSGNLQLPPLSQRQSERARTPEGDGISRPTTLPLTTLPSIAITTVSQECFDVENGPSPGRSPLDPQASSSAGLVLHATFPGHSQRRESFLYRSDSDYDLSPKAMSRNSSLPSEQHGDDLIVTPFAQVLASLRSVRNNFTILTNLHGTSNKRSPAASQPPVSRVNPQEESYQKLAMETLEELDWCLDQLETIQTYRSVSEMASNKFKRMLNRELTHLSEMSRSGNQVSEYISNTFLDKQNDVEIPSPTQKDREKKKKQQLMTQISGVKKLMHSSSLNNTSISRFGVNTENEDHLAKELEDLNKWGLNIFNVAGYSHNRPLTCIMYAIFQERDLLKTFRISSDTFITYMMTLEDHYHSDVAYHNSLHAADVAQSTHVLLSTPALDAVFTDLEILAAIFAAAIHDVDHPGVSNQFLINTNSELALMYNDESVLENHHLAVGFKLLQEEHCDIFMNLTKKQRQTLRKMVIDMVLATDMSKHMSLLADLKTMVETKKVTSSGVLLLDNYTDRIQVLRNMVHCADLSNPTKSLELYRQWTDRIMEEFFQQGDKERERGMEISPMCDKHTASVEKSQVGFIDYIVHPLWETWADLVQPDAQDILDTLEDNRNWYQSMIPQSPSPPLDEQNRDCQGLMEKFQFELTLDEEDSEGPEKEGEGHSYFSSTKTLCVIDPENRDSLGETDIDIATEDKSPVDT
Cytochrome P450 2C19 (Homo sapiens), sequence (P33261 whole entry, looked up): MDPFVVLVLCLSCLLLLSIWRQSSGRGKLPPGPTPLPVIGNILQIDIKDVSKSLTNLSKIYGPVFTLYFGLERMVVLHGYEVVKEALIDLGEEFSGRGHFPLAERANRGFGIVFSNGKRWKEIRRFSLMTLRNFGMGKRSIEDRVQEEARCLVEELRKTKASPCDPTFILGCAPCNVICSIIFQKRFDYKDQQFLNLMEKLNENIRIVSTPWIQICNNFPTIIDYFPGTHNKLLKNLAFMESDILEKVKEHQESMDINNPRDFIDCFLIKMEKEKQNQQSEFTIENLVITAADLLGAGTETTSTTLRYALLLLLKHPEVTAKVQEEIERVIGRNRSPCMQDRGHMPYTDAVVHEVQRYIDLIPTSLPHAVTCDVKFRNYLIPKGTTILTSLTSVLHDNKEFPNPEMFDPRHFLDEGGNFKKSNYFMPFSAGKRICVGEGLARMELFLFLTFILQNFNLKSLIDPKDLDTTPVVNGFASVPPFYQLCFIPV

Turning to `CCNc1ncc2ncc(=O)n(C3CC3)c2n1`, the Potency in [1] is > 11.4 µM (inactive); in experiment [3] it was 3.16 µM (active); in experiment [6] it was > 46 µM (inactive); in experiment [9], 11.2 µM (active); in experiment [10] it was 12.6 µM (active). Moreover, the figures for the activity change, negative = inhibition in experiment [2], in experiment [4] and in experiment [8] were -20.4% (inactive), -6.86% (inactive) and 3.55% (inactive), respectively. For the same molecule, the activity, negative = inhibition in experiment [5] was -6.01% (inactive). In [7], the outcome was inactive. The max response in [8] (setting [18]) worked out at 13.3%; in experiment [8] (setting [19]) it was 13.9%. Also, the Potency result in experiment [11] and in experiment [12] was “inactive” each time.
For `CCNc1ncc2nc(-c3cc(F)cc(F)c3)c(=O)n(C[C@H]3CCCO3)c2n1`, the Potency in experiment [1] is > 11.4 µM (inactive); in experiment [3], 3.16 µM (active); in [13] it was > 9.22 µM (inactive); in experiment [6], > 46 µM (inactive). The results for the activity change, negative = inhibition in experiment [2], in experiment [4] and in experiment [8] were 7.28% (inactive), 8.04% (inactive) and 6.72% (inactive), respectively. Also, the activity, negative = inhibition in experiment [5] was -1.58% (inactive). Further, the result in experiment [7] was inactive. For the same molecule, the Potency result in [14], in [15], in experiment [9], in [10], in [11] and in experiment [12] was “inactive” throughout. Further, the max response in experiment [8] (setting [18]) stood at 13.4%; in experiment [8] (setting [19]), 19%.
For `Clc1ccccc1-c1cncnc1NCc1cccs1`, the Potency in experiment [1] is > 11.4 µM (inactive); in experiment [3], 3.98 µM (active); in experiment [13], > 46 µM (inactive); in experiment [16], 0.501 µM (active); in experiment [17], 1.58 µM (active). Also, the activity change, negative = inhibition in experiment [2] is -10.1% (inactive); in [8], 4.06% (inactive). Moreover, the activity, negative = inhibition in experiment [5] is -9.78% (inactive). The call in [7] was inactive. Also, the Potency entry in [15], in experiment [9], in experiment [10] and in experiment [12] was “inactive” each time. In addition, the max response is 21% in experiment [8] (setting [18]) and 23.3% in [8] (setting [19]).
With `Cn1c(=O)c(-c2ccc(Cl)cc2)nc2cnc(N3CCOCC3)nc21`, the Potency in experiment [1] was > 11.4 µM (inactive); in experiment [3] it was 2.51 µM (active); in [13], > 9.22 µM (inactive); in [6], > 46 µM (inactive). In addition, the results for the activity change, negative = inhibition in experiment [4] and in experiment [8] were 26.9% (inactive) and 6.96% (inactive), respectively. For the same molecule, in experiment [7], the molecule was classed as inactive. Besides, the Potency result in [14], in experiment [16], in [9], in experiment [10], in experiment [11] and in experiment [12] was “inactive” each time. Moreover, the values for the max response in experiment [8] (setting [18]) and in experiment [8] (setting [19]) were 10.9% and 17.6%, respectively.
For `COc1cccc(Nc2ncc3nc(C)c(=O)n(C)c3n2)c1`, the Potency is > 11.4 µM (inactive) in experiment [1], 1 µM (active) in experiment [3], > 9.22 µM (inactive) in experiment [13] and > 46 µM (inactive) in experiment [6]. For the same molecule, the activity change, negative = inhibition in [2] was -0.695% (inactive); in [4] it was -5.64% (inactive); in experiment [8], -0.403% (inactive). The activity, negative = inhibition in experiment [5] is -12.2% (inactive). In [7], the outcome was inactive. In addition, the Potency result in [14], in experiment [10], in experiment [11] and in [12] was “inactive” throughout. Also, the max response in experiment [8] (setting [18]) came out at 5.56%; in [8] (setting [19]), 2.52%.
`COc1ccc(CNc2ncncc2-c2cccnc2)c(OC)c1`: the Potency in experiment [1] was > 11.4 µM (inactive); in experiment [3] it was 3.16 µM (active); in experiment [16] it was 0.501 µM (active). The activity change, negative = inhibition in experiment [2] was 3.11% (inactive); in experiment [4], 4.08% (inactive); in experiment [8] it was 4.88% (inactive). In addition, in experiment [5], the activity, negative = inhibition is 0.586% (inactive). Besides, in experiment [7], the molecule was classed as inactive. For the same molecule, the Potency result in [14], in experiment [15], in experiment [10], in experiment [11] and in [12] was “inactive” throughout. Further, the values for the max response in experiment [8] (setting [18]) and in [8] (setting [19]) were 18.2% and 22.7%, respectively.

These data come from PubChem BioAssay (NCATS).
